molecular target: ATP2B3; assay: pooled miR-30 sensor sort-seq; sequence = guide strand; conditions: shRNA
Further: reference of the scale not given here.

Sequence	sensor-assay potency score (higher = more potent)
TATTGTACATAGACCGGCGTGC	0.677
TTGACCAGAAAGATATTCTTGC	0.31
TTAAACAAGGACATCAGGGAAC	-0.472
TTTGCTTTTAATATCTATTGGC	0.393
AAAACAACTACAACCTTGCTAC	-0.0751

molecular target: ATP2C2; assay: as above; conditions: shRNA

Sequence	sensor-assay potency score (higher = more potent)
TAAGAGGAAAAACTGATCCGGT	-0.305
TCATCTTCACAGACACACCAGA	-0.317
TTTAATATCACTTAAGTCCATC	-0.736
TTGTGCTTTGGGCTGGTCCTGA	-0.105
TACGACATCACCAGGAACCAGT	-0.544
TTCTGCTCTGAACTGAATGGAA	-0.474
TAGAGGAACATGTGGTTCCTGA	-0.803
TTGTACATGGTGCAGTAGCGGA	-1.45
TCATCTTAAACACTTCTCCGAA	-0.15
TTCCTCTTCGTCCTTCTCCAGC	-1.04
TTAAACACTTCTCCGAACTGAG	-0.019

molecular target: ATP6V0A1; assay: as above; conditions: shRNA

Sequence	sensor-assay potency score (higher = more potent)
TTATTGGTAGCAATGTTCCAAA	-1.08
TCTCTTTCTCAACAAATCGAAG	-1.57
TTTCTGTCCAGAATACAACATT	-0.792
TTTTAATTCGGTCAGTTCCAGG	-1.24
TTGAATAACCAGACTCTGGGTA	0.472
TTTCTGAGTCACATCTATGTTG	-0.762
TTTATTGGTAGCAATGTTCCAA	0.458
TCTAAGTCAATCATGTCCCGGG	0.648
TTTCTCAACAAATCGAAGCTTT	0.0812
TGACACAACAATAAGCAGCCTC	-0.151
TTGGAAAACATTCACATCTGGA	0.211
ATAACAGACATCTTCATCTTAA	-0.304
TTTATTCTGGAACTCAACCCAG	-0.592
TTATTCTGGAACTCAACCCAGT	0.03
TAAGCATCTACTATGTTCTGAA	0.161
TTCCGCACTTTGATGAACCAGA	-0.516
TTAAACAGCAGCATCCAAGGTA	0.712
TTGGAGATCATCAATCCTGGTA	0.0241
TAAGTCACGAAACTGAACCTTT	-0.177
TTTCTTCACATCTTCTAACTTC	-0.0928
TATAAGTAAACATCGGCCGTAC	0.244
AATACAACATTGAATAACCAGA	-1.17
TTATAAGTAAACATCGGCCGTA	-0.196
